From the supplement of paper PMC10849652
About 7,900 targets were measured; listed, in parts, are those with a hit and a random draw of the rest. About 0.6% of all pairs of compound and target were hits.

How the values were obtained:
Test in all cases: log2 fold change, soluble protein after heating vs DMSO (PISA); higher = thermal stabilisation; K562 cells, 10 uM, 30 min; active = over 0.2 and 3.5 SD of the protein, either way, in both replicates (recomputed)
[1] = compound: COC1=CC=C(C=C1)CN2C=CC3=C2C=C(C=C3)C(=O)NO
In short: (§1)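 Quantification of soluble protein used TMTpro 16plex LC-MS/MS, with channel sums equalised. Samples were the supernatant after 21,000xg for 90 min of pooled aliquots from K562 cells (2×10^6 cells/mL) treated with 10 μM compound for 30 min, heated for 3 min over 48°C-58°C, and extracted in PBS with 0.5% NP-40 at 4°C. Values, from duplicates, describe thermal stability against control samples on a log2 fold-change scale.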

filanesib = compound: CON(C)C(=O)N1N=C(c2cc(F)ccc2F)S[C@@]1(CCCN)c1ccccc1 [filanesib]
In short: as §1

zotarolimus = compound: CO[C@H]1C[C@@H]2CC[C@@H](C)[C@@](O)(O2)C(=O)C(=O)N2CCCC[C@H]2C(=O)O[C@H]([C@H](C)C[C@@H]2CC[C@H](n3cnnn3)[C@H](OC)C2)CC(=O)[C@H](C)/C=C(\C)[C@@H](O)[C@@H](OC)C(=O)[C@H](C)C[C@H](C)/C=C/C=C/C=C/1C [zotarolimus]
In short: as §1

idasanutlin = compound: COc1cc(C(=O)O)ccc1NC(=O)[C@@H]1N[C@@H](CC(C)(C)C)[C@](C#N)(c2ccc(Cl)cc2F)[C@H]1c1cccc(Cl)c1F [idasanutlin]
In short: as §1

alisertib = compound: COc1cc(Nc2ncc3c(n2)-c2ccc(Cl)cc2C(c2c(F)cccc2OC)=NC3)ccc1C(=O)O [alisertib]
In short: as §1

[2] = compound: COc1cc2nc(-c3cc(F)ccc3O)nc(N[C@@H]3CNC[C@H]3C(C)(C)O)c2cc1OC
In short: as §1

gefitinib = compound: COc1cc2ncnc(Nc3ccc(F)c(Cl)c3)c2cc1OCCCN1CCOCC1 [gefitinib]
In short: as §1

[3] = compound: COc1cccc2cc(-c3nc([C@H]4CC[C@H](C(=O)O)CC4)n4ncnc(N)c34)[nH]c12
In short: as §1

lapatinib = compound: CS(=O)(=O)CCNCc1ccc(-c2ccc3ncnc(Nc4ccc(OCc5cccc(F)c5)c(Cl)c4)c3c2)o1 [lapatinib]
In short: as §1

pictilisib = compound: CS(=O)(=O)N1CCN(Cc2cc3nc(-c4cccc5[nH]ncc45)nc(N4CCOCC4)c3s2)CC1 [pictilisib]
In short: as §1

[4] = compound: CS(=O)(=O)c1ccc(-c2cnc(N)c(C(=O)Nc3ccccc3)n2)cc1
In short: as §1

crizotinib = compound: C[C@@H](Oc1cc(-c2cnn(C3CCNCC3)c2)cnc1N)c1c(Cl)ccc(F)c1Cl [crizotinib]
In short: as §1

[5] = compound: C[C@@H]1COCCN1C2=NC(=NC(=C2)C3(CC3)S(=O)(=O)C)C4=C5C=CNC5=CC=C4
In short: as §1

[6] = compound: C[C@H](C1=CC=C(C=C1)C(=O)NC2=C3C=CNC3=NC=C2)N
In short: as §1

duvelisib = compound: C[C@H](Nc1ncnc2nc[nH]c12)c1cc2cccc(Cl)c2c(=O)n1-c1ccccc1 [duvelisib]
In short: as §1

gandotinib = compound: Cc1cc(Nc2cc(CN3CCOCC3)c3nc(C)c(Cc4ccc(Cl)cc4F)n3n2)n[nH]1 [gandotinib]
In short: as §1

tozasertib = compound: Cc1cc(Nc2cc(N3CCN(C)CC3)nc(Sc3ccc(NC(=O)C4CC4)cc3)n2)n[nH]1 [tozasertib]
In short: as §1

[7] = compound: Cc1cc(SCc2sc(-c3ccc(C(F)(F)F)cc3)nc2C)ccc1OCC(=O)O
In short: as §1

doramapimod = compound: Cc1ccc(-n2nc(C(C)(C)C)cc2NC(=O)Nc2ccc(OCCN3CCOCC3)c3ccccc23)cc1 [doramapimod]
In short: as §1

ispinesib = compound: Cc1ccc(C(=O)N(CCCN)[C@@H](c2nc3cc(Cl)ccc3c(=O)n2Cc2ccccc2)C(C)C)cc1 [ispinesib]
In short: as §1

Measured: log2 fold change

PTTG1IP (UniProt P53801)
UniProt P53801, sequence (P53801 whole entry, looked up): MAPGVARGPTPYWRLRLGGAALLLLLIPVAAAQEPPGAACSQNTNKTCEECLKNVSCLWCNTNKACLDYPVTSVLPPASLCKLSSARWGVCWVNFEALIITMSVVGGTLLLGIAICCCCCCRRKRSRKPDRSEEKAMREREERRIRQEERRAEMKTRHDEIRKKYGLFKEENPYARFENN
inactive: [1] -0.013 | filanesib -0.186 | zotarolimus -0.124 | idasanutlin -0.004 | alisertib -0.046 | [2] 0.038 | gefitinib 0.158 | [3] 0.007 | lapatinib -0.096 | pictilisib 0.086 | [4] 0.043 | crizotinib 0.1 | [5] 0.102 | [6] -0.044 | duvelisib 0.118 | gandotinib 0.094 | tozasertib 0.107 | [7] -0.075 | doramapimod -0.106

PTPMT1 (UniProt Q8WUK0)
UniProt Q8WUK0, sequence (Q8WUK0 whole entry, looked up): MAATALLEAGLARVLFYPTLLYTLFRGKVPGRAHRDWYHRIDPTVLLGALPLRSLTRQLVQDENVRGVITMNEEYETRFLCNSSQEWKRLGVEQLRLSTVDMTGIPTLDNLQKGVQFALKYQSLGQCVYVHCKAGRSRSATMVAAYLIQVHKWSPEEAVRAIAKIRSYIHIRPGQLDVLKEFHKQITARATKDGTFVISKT
active: [2] -0.327 | crizotinib -0.546 | ispinesib -0.429
inactive: [1] -0.084 | filanesib -0.26 | zotarolimus -0.027 | idasanutlin -0.002 | alisertib 0.006 | gefitinib -0.021 | [3] 0.034 | lapatinib -0.064 | pictilisib 0.02 | [4] 0.086 | [5] 0.039 | [6] -0.026 | duvelisib 0.118 | gandotinib -0.125 | tozasertib -0.001 | [7] 0.109 | doramapimod -0.036

POLR2K (UniProt P53803)
inactive: [1] -0.052 | filanesib 0.071 | zotarolimus -0.05 | idasanutlin -0.101 | alisertib -0.005 | [2] 0.134 | gefitinib -0.012 | [3] -0.213 | lapatinib 0.003 | pictilisib 0.117 | [4] 0.029 | crizotinib 0.18 | [5] 0.074 | [6] 0.098 | duvelisib 0.154 | gandotinib -0.011 | tozasertib -0.065 | [7] 0.001 | doramapimod -0.059 | ispinesib 0.029

PDE4DIP isoform 4 (UniProt Q5VU43)
UniProt Q5VU43, sequence (Q5VU43 whole entry, looked up): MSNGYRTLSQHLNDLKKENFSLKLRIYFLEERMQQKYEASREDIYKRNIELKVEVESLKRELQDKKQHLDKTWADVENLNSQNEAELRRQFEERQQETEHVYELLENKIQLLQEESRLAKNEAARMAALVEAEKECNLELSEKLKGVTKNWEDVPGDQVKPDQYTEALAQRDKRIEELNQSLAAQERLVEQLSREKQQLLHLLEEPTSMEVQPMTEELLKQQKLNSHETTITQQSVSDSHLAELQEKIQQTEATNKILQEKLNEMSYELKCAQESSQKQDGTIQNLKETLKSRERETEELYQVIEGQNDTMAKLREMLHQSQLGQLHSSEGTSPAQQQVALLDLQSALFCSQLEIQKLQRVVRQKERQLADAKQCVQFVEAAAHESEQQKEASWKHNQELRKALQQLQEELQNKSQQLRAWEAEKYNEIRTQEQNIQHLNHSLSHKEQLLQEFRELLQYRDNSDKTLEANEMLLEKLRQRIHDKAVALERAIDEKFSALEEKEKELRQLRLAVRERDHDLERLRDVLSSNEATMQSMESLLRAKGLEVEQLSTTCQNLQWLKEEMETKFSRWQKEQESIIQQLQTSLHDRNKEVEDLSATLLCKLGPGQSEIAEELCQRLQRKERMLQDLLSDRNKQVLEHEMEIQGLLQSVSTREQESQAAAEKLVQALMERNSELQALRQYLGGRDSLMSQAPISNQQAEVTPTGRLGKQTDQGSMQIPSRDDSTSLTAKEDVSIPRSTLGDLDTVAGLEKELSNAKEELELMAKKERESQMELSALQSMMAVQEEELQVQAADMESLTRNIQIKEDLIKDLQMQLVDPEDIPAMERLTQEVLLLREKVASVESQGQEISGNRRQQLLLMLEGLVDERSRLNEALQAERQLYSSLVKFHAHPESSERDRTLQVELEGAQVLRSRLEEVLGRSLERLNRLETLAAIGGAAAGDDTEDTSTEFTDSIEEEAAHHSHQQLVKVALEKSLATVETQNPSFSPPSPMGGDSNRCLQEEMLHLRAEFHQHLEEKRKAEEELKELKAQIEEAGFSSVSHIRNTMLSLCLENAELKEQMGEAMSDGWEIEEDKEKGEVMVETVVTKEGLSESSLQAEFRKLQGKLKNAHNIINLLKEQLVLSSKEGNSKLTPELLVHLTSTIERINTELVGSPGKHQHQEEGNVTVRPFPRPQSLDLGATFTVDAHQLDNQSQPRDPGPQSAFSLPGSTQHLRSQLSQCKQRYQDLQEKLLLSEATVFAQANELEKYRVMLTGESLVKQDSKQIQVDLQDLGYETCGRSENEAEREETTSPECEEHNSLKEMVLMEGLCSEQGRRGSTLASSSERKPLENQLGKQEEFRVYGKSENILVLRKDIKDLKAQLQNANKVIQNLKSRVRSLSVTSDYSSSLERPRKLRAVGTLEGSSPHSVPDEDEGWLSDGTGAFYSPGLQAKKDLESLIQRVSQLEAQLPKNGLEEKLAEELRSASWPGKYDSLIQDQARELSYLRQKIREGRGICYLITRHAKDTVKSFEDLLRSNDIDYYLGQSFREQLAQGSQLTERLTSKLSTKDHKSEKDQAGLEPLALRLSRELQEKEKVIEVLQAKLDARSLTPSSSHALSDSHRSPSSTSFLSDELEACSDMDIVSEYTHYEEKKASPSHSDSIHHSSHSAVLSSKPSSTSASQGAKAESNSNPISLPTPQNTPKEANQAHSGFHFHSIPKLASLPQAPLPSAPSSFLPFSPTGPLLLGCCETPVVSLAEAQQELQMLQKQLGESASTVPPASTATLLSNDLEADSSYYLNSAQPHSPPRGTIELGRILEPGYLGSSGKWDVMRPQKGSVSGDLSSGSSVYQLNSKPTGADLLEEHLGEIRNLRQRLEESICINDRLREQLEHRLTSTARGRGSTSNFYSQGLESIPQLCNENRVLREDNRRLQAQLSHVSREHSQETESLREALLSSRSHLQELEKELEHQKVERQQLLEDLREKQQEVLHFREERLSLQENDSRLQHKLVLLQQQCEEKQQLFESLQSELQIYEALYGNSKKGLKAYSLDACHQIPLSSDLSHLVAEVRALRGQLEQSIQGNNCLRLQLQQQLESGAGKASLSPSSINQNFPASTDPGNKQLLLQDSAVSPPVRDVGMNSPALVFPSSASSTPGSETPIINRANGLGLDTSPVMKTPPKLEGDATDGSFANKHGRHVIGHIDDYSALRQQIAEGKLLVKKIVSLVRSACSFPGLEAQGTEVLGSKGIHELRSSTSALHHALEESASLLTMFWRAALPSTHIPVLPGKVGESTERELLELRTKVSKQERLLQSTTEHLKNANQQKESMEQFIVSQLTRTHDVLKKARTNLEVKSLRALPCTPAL
inactive: [1] 0.113 | filanesib -0.057 | zotarolimus -0.046 | idasanutlin 0.055 | alisertib -0.102 | [2] 0.024 | gefitinib 0.024 | [3] -0.022 | lapatinib -0.005 | pictilisib 0.042 | [4] -0.007 | crizotinib 0.02 | [5] 0.134 | [6] -0.002 | duvelisib 0.072 | gandotinib 0.106 | tozasertib -0.011 | [7] 0.008 | doramapimod 0.01 | ispinesib -0.073

PUM1 isoform 3 (UniProt Q14671)
inactive: [1] -0.003 | filanesib 0.007 | zotarolimus -0.023 | idasanutlin 0.006 | alisertib -0.039 | [2] -0.025 | gefitinib 0.025 | [3] -0.002 | lapatinib 0.004 | pictilisib -0.012 | [4] 0.007 | crizotinib -0.02 | [5] -0.007 | [6] 0.071 | duvelisib 0.008 | gandotinib -0.055 | tozasertib 0.007 | [7] 0.007 | doramapimod -0.03 | ispinesib 0.01

PCBP2 (UniProt F8VRH0)
inactive: [1] 0.139 | filanesib 0.107 | zotarolimus 0.013 | idasanutlin 0.218 | alisertib 0.305 | [2] -0.34 | gefitinib 0.055 | [3] -0.21 | lapatinib 0.06 | pictilisib -0.231 | [4] -0.181 | crizotinib -0.075 | [5] -0.22 | [6] -0.267 | duvelisib -0.299 | gandotinib 0.013 | tozasertib -0.055 | [7] 0.074 | doramapimod -0.225

PRMT8 (UniProt Q9NR22)
UniProt Q9NR22, sequence (Q9NR22 whole entry, looked up): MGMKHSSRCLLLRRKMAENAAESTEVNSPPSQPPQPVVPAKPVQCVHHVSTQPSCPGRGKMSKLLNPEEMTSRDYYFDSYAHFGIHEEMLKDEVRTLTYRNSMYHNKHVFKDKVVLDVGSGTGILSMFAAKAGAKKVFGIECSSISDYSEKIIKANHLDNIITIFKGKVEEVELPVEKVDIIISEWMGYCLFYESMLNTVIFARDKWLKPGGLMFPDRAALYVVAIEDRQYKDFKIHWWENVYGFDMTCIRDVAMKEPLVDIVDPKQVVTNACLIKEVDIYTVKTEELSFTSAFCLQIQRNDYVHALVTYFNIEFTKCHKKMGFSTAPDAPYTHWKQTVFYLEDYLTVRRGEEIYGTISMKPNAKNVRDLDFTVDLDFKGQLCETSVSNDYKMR
inactive: [1] -0.143 | filanesib -0.162 | zotarolimus -0.014 | idasanutlin -0.109 | alisertib -0.028 | [2] -0.019 | gefitinib 0.002 | [3] 0.042 | lapatinib 0.145 | pictilisib 0.025 | [4] -0.046 | crizotinib -0.03 | [5] -0.043 | [6] 0.024 | duvelisib 0.012 | gandotinib -0.047 | tozasertib -0.024 | [7] 0.045 | doramapimod -0.021 | ispinesib 0.13

PRKCE (UniProt Q02156)
UniProt Q02156, sequence (Q02156 whole entry, looked up): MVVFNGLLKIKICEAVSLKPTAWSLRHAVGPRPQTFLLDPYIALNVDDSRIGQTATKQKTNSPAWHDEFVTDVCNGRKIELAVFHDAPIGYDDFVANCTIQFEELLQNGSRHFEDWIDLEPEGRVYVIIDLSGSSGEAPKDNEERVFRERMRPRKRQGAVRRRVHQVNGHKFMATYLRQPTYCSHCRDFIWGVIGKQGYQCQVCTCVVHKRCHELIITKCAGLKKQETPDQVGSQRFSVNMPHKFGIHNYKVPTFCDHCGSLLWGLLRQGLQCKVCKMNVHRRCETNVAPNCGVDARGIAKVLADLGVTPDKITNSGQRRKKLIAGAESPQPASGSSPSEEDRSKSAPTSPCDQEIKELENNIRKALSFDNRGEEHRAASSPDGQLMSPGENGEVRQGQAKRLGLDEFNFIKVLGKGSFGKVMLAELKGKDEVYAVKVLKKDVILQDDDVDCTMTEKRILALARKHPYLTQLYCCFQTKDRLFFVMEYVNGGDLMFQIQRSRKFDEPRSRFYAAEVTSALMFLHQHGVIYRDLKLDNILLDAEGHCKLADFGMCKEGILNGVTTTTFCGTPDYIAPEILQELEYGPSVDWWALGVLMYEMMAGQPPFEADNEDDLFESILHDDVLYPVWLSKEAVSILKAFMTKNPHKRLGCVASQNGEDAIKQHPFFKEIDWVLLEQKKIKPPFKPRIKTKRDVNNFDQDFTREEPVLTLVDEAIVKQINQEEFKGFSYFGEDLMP
inactive: [1] -0.024 | filanesib -0.082 | zotarolimus 0 | idasanutlin -0.085 | alisertib -0.078 | [2] 0.012 | gefitinib 0.029 | [3] -0.104 | lapatinib 0.025 | pictilisib 0.099 | [4] 0.051 | crizotinib -0.071 | [5] 0.083 | [6] -0.168 | duvelisib 0.032 | gandotinib -0.092 | tozasertib 0.071 | [7] 0.055 | doramapimod -0.003

QRSL1 (UniProt Q9H0R6)
UniProt Q9H0R6, sequence (Q9H0R6 whole entry, looked up): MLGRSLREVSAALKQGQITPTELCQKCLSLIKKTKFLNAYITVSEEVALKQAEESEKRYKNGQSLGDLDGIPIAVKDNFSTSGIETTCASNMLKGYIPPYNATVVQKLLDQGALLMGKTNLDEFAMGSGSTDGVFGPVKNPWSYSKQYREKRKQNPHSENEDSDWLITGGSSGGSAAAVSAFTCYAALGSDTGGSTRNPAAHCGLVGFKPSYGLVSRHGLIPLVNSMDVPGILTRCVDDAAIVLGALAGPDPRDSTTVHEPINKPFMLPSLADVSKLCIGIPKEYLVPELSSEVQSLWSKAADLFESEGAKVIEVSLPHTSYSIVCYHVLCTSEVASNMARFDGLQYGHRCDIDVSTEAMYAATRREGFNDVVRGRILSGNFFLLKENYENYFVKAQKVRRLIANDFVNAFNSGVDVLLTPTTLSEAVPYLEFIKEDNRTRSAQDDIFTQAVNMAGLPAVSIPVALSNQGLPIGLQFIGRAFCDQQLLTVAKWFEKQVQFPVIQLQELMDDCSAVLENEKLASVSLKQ
active: [5] 0.212
inactive: [1] -0.01 | filanesib -0.087 | zotarolimus -0.028 | idasanutlin -0.128 | alisertib 0.022 | [2] -0.005 | gefitinib -0.007 | [3] 0.017 | lapatinib 0.003 | pictilisib 0.06 | [4] 0.046 | crizotinib -0.04 | [6] -0.023 | duvelisib 0.033 | gandotinib 0.082 | tozasertib -0.025 | [7] 0.024 | doramapimod -0.015 | ispinesib -0.049

PCGF2 (UniProt P35227)
inactive: [1] -0.039 | filanesib 0.055 | zotarolimus 0.03 | idasanutlin -0.008 | alisertib 0.036 | [2] 0.11 | gefitinib 0.021 | [3] 0.018 | lapatinib -0.058 | pictilisib -0.02 | [4] 0.041 | crizotinib 0.01 | [5] 0.075 | [6] 0.087 | duvelisib 0.124 | gandotinib 0.121 | tozasertib 0.015 | [7] 0.15 | doramapimod -0.089 | ispinesib 0.021

POLR2B (UniProt P30876)
active: gandotinib 0.26
inactive: [1] 0.034 | filanesib 0.031 | zotarolimus -0.012 | idasanutlin -0.039 | alisertib -0.057 | [2] 0.214 | gefitinib 0.064 | [3] 0.007 | lapatinib -0.018 | pictilisib 0.076 | [4] 0.041 | crizotinib 0.032 | [5] 0.023 | [6] 0.18 | duvelisib 0.025 | tozasertib -0.014 | [7] 0.03 | doramapimod -0.014 | ispinesib -0.048

PRIM2 (UniProt P49643)
inactive: [1] 0.044 | filanesib -0.139 | zotarolimus -0.132 | idasanutlin 0.03 | alisertib -0.042 | [2] 0.063 | gefitinib 0.069 | [3] -0.033 | lapatinib -0.005 | pictilisib 0.086 | [4] 0.078 | crizotinib -0.063 | [5] 0.154 | [6] 0.066 | duvelisib -0.038 | gandotinib 0.07 | tozasertib 0.059 | [7] 0.145 | doramapimod -0.06 | ispinesib -0.061

PIP4K2C (UniProt Q8TBX8)
UniProt Q8TBX8, sequence (Q8TBX8 whole entry, looked up): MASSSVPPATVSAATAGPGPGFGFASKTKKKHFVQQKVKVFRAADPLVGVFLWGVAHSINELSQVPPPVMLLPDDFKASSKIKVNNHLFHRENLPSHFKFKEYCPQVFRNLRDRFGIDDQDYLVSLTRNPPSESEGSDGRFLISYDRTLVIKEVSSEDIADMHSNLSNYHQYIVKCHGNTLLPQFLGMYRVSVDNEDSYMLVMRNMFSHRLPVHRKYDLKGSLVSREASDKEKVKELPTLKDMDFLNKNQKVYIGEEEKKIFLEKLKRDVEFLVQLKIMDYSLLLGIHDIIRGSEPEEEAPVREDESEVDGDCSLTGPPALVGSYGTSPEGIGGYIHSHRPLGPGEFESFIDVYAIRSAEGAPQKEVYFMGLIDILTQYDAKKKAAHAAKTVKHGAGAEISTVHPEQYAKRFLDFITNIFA
inactive: [1] 0.058 | filanesib -0.025 | zotarolimus -0.021 | idasanutlin -0.186 | alisertib -0.021 | gefitinib 0.115 | [3] 0.684 | lapatinib -0.043 | pictilisib 0.134 | crizotinib -0.058 | [5] 0.042 | [6] 0.063 | duvelisib 0.047 | gandotinib 0.033 | tozasertib 0.018 | [7] 0.057 | doramapimod -0.044 | ispinesib 0.009
active: [2] 0.866 | [4] 1.06

PRKCQ (UniProt Q04759)
active: [6] -0.374
inactive: [1] -0.044 | filanesib -0.027 | zotarolimus 0.052 | idasanutlin -0.003 | alisertib -0.018 | [2] -0.206 | gefitinib 0.021 | [3] -0.008 | lapatinib 0.041 | pictilisib -0.053 | [4] 0.021 | crizotinib -0.238 | [5] 0.037 | duvelisib 0.022 | gandotinib -0.165 | tozasertib -0.033 | [7] 0.023 | doramapimod 0.038 | ispinesib -0.106

PSMC1 (UniProt P62191)
inactive: [1] -0.062 | filanesib 0.03 | zotarolimus -0.013 | idasanutlin 0.009 | alisertib -0.049 | [2] -0.018 | gefitinib -0.05 | [3] -0.015 | lapatinib 0.054 | pictilisib -0.006 | [4] 0.011 | crizotinib 0.023 | [5] -0.072 | [6] 0.073 | duvelisib -0.047 | gandotinib 0.06 | tozasertib 0.039 | [7] 0.01 | doramapimod 0.033 | ispinesib -0.036

PPP1R12A (UniProt O14974)
active: [2] -0.658 | [6] -0.885
inactive: [1] 0.003 | filanesib 0.064 | zotarolimus 0.048 | idasanutlin 0.041 | alisertib 0.028 | gefitinib 0.009 | [3] -0.006 | lapatinib 0.036 | pictilisib 0.005 | [4] -0.054 | crizotinib -0.351 | [5] -0.039 | duvelisib 0.065 | gandotinib 0.021 | tozasertib 0.011 | [7] 0.029 | doramapimod -0.054 | ispinesib -0.1
